SMILES strings stand for the structures. This is part of a sample that, as a whole, favours compounds with a hit. Of some 83,000 tested, about 20% had one in any assay.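 Negative percent growth values reflect cell death: -40 means 40% of the cells present at the start died, and -100 means all died.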 Values without a mark were called inactive. Calls of active or inactive are those of the source. The calls were made as follows: active = growth percent below 10; inactive = the rest.

Some test systems named below: HCT-15 colon; HT29 colon; SNB-75 CNS; SNB-19 CNS; U251 CNS; PC-3 prostate; SK-MEL-5 melanoma; LOX IMVI melanoma; SK-MEL-28 melanoma; SK-MEL-2 melanoma; EKVX NSCLC; SN12C renal; UO-31 renal; TK-10 renal; ACHN renal; CAKI-1 renal; A498 renal; CCRF-CEM leukemia; MOLT-4 leukemia; UACC-62 melanoma.
Holding throughout (assay): NCI-60 one-dose screen, 48 h (100 = growth as untreated, 0 = no growth, -100 = all killed)
Conditions in all cases: 10 µM unless noted

`CC(=O)Nc1ccc(C(=O)COc2ccc(/C=C3\CCc4ccccc4C3=O)cc2)cc1`: the growth in the assay on HCT-15 colon is 102%; in the assay on HT29 colon it was 104%; in the assay on SNB-75 CNS it was 116%; in the assay with SNB-19 CNS, 106%; in the assay on U251 CNS, 98.6%; in the assay with PC-3 prostate, 88.8%. In addition, the growth with SK-MEL-5 melanoma was 98%; with LOX IMVI melanoma, 99.9%; with SK-MEL-28 melanoma it was 122%; in the assay on SK-MEL-2 melanoma, 77.8%; in the assay on EKVX NSCLC it was 99.8%; with SN12C renal it was 103%. Also, the growth is 33.2% with UO-31 renal; 112% with TK-10 renal; 103% in the assay on ACHN renal; 94.8% with CAKI-1 renal; 66.3% with A498 renal; 89.4% with CCRF-CEM leukemia. Further, the growth in the assay with MOLT-4 leukemia is 78.8%.
As for `CCSCC1CC(O)(c2ccccc2)C(c2ccccc2)C(c2ccc(Cl)cc2)O1` (centres undefined), the growth in the assay with HCT-15 colon is 7.75% (active); in the assay with HT29 colon, 13.5%; in the assay with SNB-75 CNS, 59.4%; in the assay with SNB-19 CNS, 28.5%; with U251 CNS, 5.12% (active); with PC-3 prostate, 4.66% (active). The growth was 0.0955% (active) in the assay on UACC-62 melanoma; -85.2% (active) in the assay on LOX IMVI melanoma; -18.7% (active) in the assay with SK-MEL-28 melanoma; 16.9% in the assay with SK-MEL-2 melanoma; -4.64% (active) in the assay on EKVX NSCLC; -49.9% (active) in the assay with SN12C renal. Also, the growth in the assay with UO-31 renal is 11.9%; with ACHN renal, 22.8%; in the assay on CAKI-1 renal it was -51.3% (active); in the assay with A498 renal, -13.3% (active); with CCRF-CEM leukemia, 13.3%.
For the molecule `COc1cnc2c(c1)C(=O)c1c-2n(CCCNC(C)C)c(=O)c2cc(F)ccc12`, the growth with HCT-15 colon was -5.08% (active); with HT29 colon, 0.147% (active); in the assay on SNB-75 CNS, -22.5% (active); in the assay on SNB-19 CNS, 11%; with U251 CNS, -32.8% (active); in the assay with PC-3 prostate, -5.02% (active). Further, the growth was -98.5% (active) in the assay with SK-MEL-5 melanoma; -68% (active) in the assay with LOX IMVI melanoma; -11.1% (active) with SK-MEL-28 melanoma; -5.42% (active) in the assay with SK-MEL-2 melanoma; -20.8% (active) in the assay on EKVX NSCLC; -4.41% (active) with SN12C renal. For the same molecule, the growth in the assay on UO-31 renal was -89.9% (active); with ACHN renal, -69.4% (active); in the assay on A498 renal it was -89% (active); in the assay with CCRF-CEM leukemia it was -1.1% (active); in the assay on MOLT-4 leukemia, -22.9% (active).
Regarding `O=C(C(=O)c1cc(Br)ccc1O)c1cc(Br)ccc1O`, the growth in the assay with HCT-15 colon is 54%; in the assay on HT29 colon it was 93.7%; with SNB-75 CNS, 59.8%; in the assay on SNB-19 CNS, 37.9%; with U251 CNS, 43.6%; with PC-3 prostate, 46.5%. The growth in the assay on UACC-62 melanoma is 11.7%; with LOX IMVI melanoma it was 39.1%; with SK-MEL-28 melanoma, 51.1%; with SK-MEL-2 melanoma, 28.4%; with EKVX NSCLC it was 88.2%; in the assay with SN12C renal it was 59.4%. For the same molecule, the growth in the assay on UO-31 renal is 24.8%; with TK-10 renal, 61.4%; in the assay on ACHN renal, 55.8%; in the assay on CAKI-1 renal, 50%; with CCRF-CEM leukemia it was 53.2%; in the assay with MOLT-4 leukemia, 37.6%.
For the molecule `CCOC(=O)c1sc(NC(=O)COc2ccc(/C=C3\CCc4cc(OC)ccc4C3=O)cc2)nc1C`, the growth is 102% with HCT-15 colon; 85.8% in the assay on HT29 colon; 105% in the assay on SNB-75 CNS; 96.1% with SNB-19 CNS; 91.2% in the assay with U251 CNS; 79.5% in the assay with PC-3 prostate. Besides, the growth was 95.2% in the assay with UACC-62 melanoma; -88.1% (active) in the assay with LOX IMVI melanoma; 118% with SK-MEL-28 melanoma; 62.3% with SK-MEL-2 melanoma; 90.6% in the assay on EKVX NSCLC; 86.2% in the assay with SN12C renal. For the same molecule, the growth in the assay on UO-31 renal was 14.5%; in the assay with TK-10 renal, 115%; in the assay with ACHN renal it was 103%; with A498 renal it was 76.6%; in the assay on CCRF-CEM leukemia, -62.6% (active); with MOLT-4 leukemia it was 7.56% (active).
For `CCSc1nc(-c2ccc(F)cc2)c(C#N)c(=O)[nH]1`, the growth is 104% in the assay on HCT-15 colon; 106% in the assay with HT29 colon; 93.5% with SNB-75 CNS; 107% in the assay on SNB-19 CNS; 107% with U251 CNS; 127% with PC-3 prostate. The growth in the assay on SK-MEL-5 melanoma was 101%; in the assay with LOX IMVI melanoma, 95.4%; in the assay with SK-MEL-28 melanoma, 108%; in the assay with SK-MEL-2 melanoma, 96.3%; with EKVX NSCLC it was 105%; in the assay with UO-31 renal, 125%. The growth was 97.1% with ACHN renal; 98.7% in the assay on CAKI-1 renal; 112% in the assay on A498 renal; 102% in the assay on CCRF-CEM leukemia; 124% in the assay with MOLT-4 leukemia.
For `CN(C)CCC(=O)Nc1ccc(-n2cc(-c3cccc(NC(=S)Nc4cccc(-c5cn(-c6ccc(NC(=O)CCN(C)C)cc6)nn5)c4)c3)nn2)cc1`, the growth in the assay with HCT-15 colon is 92.5%; in the assay with HT29 colon it was 28.4%; in the assay with SNB-75 CNS it was 119%; in the assay on SNB-19 CNS, 106%; in the assay on U251 CNS it was 70.9%; in the assay on PC-3 prostate, 89%. In addition, the growth in the assay on UACC-62 melanoma was 114%; with LOX IMVI melanoma, 19.3%; with SK-MEL-28 melanoma, 133%; in the assay on SK-MEL-2 melanoma, 91.6%; in the assay on EKVX NSCLC it was 101%; in the assay with SN12C renal, 91.4%. For the same molecule, the growth in the assay on UO-31 renal is 135%; with TK-10 renal it was 142%; in the assay on ACHN renal, 117%; with CAKI-1 renal it was 130%; in the assay on A498 renal, 108%; in the assay with CCRF-CEM leukemia, 48.4%. Further, the growth in the assay on MOLT-4 leukemia was 47.2%.
`Cc1ccccc1NC(=O)NC(CC(N)=O)c1ccc2c(c1)nc(-c1cccc(Oc3ccc(C(C)(C)C)cc3)c1)n2CCCN1CCCCC1C` (centres undefined): the growth was 92.3% in the assay on HCT-15 colon; -34.6% (active) in the assay on HT29 colon; 62.5% in the assay on SNB-75 CNS; 46.2% with SNB-19 CNS; -74.2% (active) in the assay on U251 CNS; 29.7% in the assay with PC-3 prostate. Moreover, the growth in the assay with UACC-62 melanoma is 82.7%; in the assay on LOX IMVI melanoma, -73% (active); in the assay with SK-MEL-28 melanoma, -71.7% (active); in the assay on SK-MEL-2 melanoma it was 51.8%; with EKVX NSCLC it was 79.2%; in the assay with SN12C renal, 59.1%. Moreover, the growth was 88.6% in the assay on UO-31 renal; 31.1% with TK-10 renal; 74.4% in the assay on ACHN renal; 92.6% with CAKI-1 renal; 69.4% with A498 renal; 1.56% (active) with CCRF-CEM leukemia. The growth with MOLT-4 leukemia is -10.6% (active).

The values above are taken from PubChem BioAssay (NCI).
